Assay [1] can be described thus: Cell Viability - BJ (AID 421; calls by dose curve;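 further: potency means the concentration at half of the fitted maximal effect; cells exposed to compound for 40 hours at 37 °C before readout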). The following applies: BJ fibroblast viability, qHTS. The essentials: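 Normal human BJ foreskin fibroblasts, 1500/well in complete medium, treated 40 hr at 37 °C. Cellular ATP by CellTiter-Glo luminescence; normalized to DMSO and 100 uM tamoxifen, AC50 from Hill fit.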
On the technique in general: qHTS replaces the single test concentration by a dilution series.

Assay [2] can be described thus: Cell Viability - HepG2 (AID 433; calls by dose curve;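 further: potency means the concentration at half of the fitted maximal effect; cells exposed to compound for 40 hours; potency for ATP loss meaning cytotoxicity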). As to conditions: qHTS. The essentials:
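Read-out is luciferase-based quantitation of cellular ATP as a measure of viable HepG2 cells after 40 h treatment at 37 °C. Signal decrease is scaled between DMSO-only and 100 uM tamoxifen controls, with AC50 fitted by the Hill equation.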

Assay [3] in a line: Cell Viability - Mesenchymal (AID 546).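 Further: cells exposed to compound for 40 hours before reading.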 The following applies: mesenchymal cells viability, qHTS; activity change, negative = cytotoxicity: at 91.7 µM (top of the series). The gist of the method: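 Normal human renal glomerulus-derived kidney mesenchymal cells, 1000 per well in complete medium, were treated with compounds for 40 hr at 37 °C. Viability was read as intracellular ATP by CellTiter-Glo luminescence; AC50 values came from Hill-equation fits of qHTS concentration-response data.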

Assay [4] is described as follows: Cellular Toxicity (caspase-3) Jurkat (AID 655).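 Further: cells exposed to compound for 16 h at 37 °C before reading.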 As to conditions: Jurkat caspase-3 activation, luminescence; caspase-3 activation: at 92.2 µM (top of the series), DMSO = 0%, tamoxifen = 100%. The gist of the method:
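5000 Jurkat cells/well; compound 16 hr, 37 °C; Caspase-Glo 3/7 added, 20 min RT; luminescence read. Norm: DMSO = 0%, tamoxifen 100 uM = 100%. AC50, Hill model.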

A short description of assay [5]: Cell Viability - LYMP2-003 (AID 965).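 Further: cells exposed to compounds for 24 h before reading; 0% = DMSO only and full effect = 92 µM tetraoctylammonium bromide; nearly all actives have a fitted effect of over 50% in size.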 As to conditions: LYMP2-003 lymphoblastoid cell viability; series mostly up to 92.2 µM. The essentials:
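Seed 2500 lymphoblastoid cells/well; incubate 5 hr, 37 C; add compounds; incubate 24 hr, 37 C; add CellTiter-Glo, 30 min RT; read luminescence. AC50 from Hill fit.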

A short description of assay [6]: Cell Viability - LYMP2-011 (AID 969).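 Further: cells exposed to compound for 24 hours; 0% = DMSO only and full inhibition = 92 µM tetraoctylammonium bromide; nearly all actives have a fitted effect of over 60% in size.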 The following applies: LYMP2-011 lymphoblastoid cells viability; series mostly up to 92.2 µM. The gist of the method:
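Acute toxicity is scored as a concentration-dependent drop in intracellular ATP of a human lymphoblastoid line after 24 hr treatment. Values are AC50s modeled with the Hill equation.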

The nature of assay [7]: Cell Viability - LYMP2-021 (AID 974).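 Further: compound exposure lasts 24 hours at 37 °C; on the % scale 0 is the no-effect control and ±100 the full control effect; nearly all actives have a fitted effect of over 55% in size.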 The following applies: LYMP2-021 lymphoblastoid cells viability; series mostly up to 92.2 µM. The essentials:
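Concentration-response cytotoxicity in a human lymphoblastoid line: 24 hr treatment at 37 C in complete culture medium, tetraoctylammonium bromide as positive control, luminescent ATP quantitation as viability measure.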

Assay [8] can be described thus: Cell Viability - LYMP2-023 (AID 975).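 Further: cellular ATP measured by luciferase luminescence as viability proxy; cells exposed to compound for 24 hours at 37 °C; plate controls were DMSO only for no effect and 92 µM tetraoctylammonium bromide control for full effect; nearly all actives have a fitted effect of over 55% in size.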 As to conditions: LYMP2-023 lymphoblastoid cell viability; series mostly up to 92.2 µM. The essentials: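 Concentration-dependent drop in intracellular ATP measures acute cytotoxicity in a human lymphoblastoid line treated for 24 hours in complete culture medium. AC50 values are taken from Hill-equation fits of qHTS data.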
The nature of assay [9]: Cell Viability - LYMP2-025 (AID 976).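 Further: plate controls were DMSO only for no effect and tetraoctylammonium bromide control for full effect.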 As to conditions: LYMP2-025 lymphoblastoid cell viability; series mostly up to 92.2 µM. The essentials:
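In qHTS format, LYMP2-025 lymphoblastoid cells in complete culture medium received compound for 24 hr; ATP-based CellTiter-Glo signal gave viability, with AC50 derived by Hill equation.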

Assay [10] is described as follows: Cell Viability - LYMP2-002 (AID 977).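 Further: plate controls were DMSO only for no effect and 92 µM tetraoctylammonium bromide for full effect.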 As to conditions: LYMP2-002 lymphoblastoid cell viability, qHTS; series mostly up to 92.2 µM. The essentials:
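Luminescent ATP readout (CellTiter-Glo, 30 min room temperature) after 24 h compound exposure at 37 C of a human lymphoblastoid line, 2500 cells/well. AC50 values derived by standard Hill fitting of qHTS concentration-response data.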

Assay [11] in a line: Cell Viability - LYMP2-008 (AID 980). Further: on the % scale 0 is the no-effect control and ±100 the full control effect; nearly all actives have a fitted effect of over 60% in size. The following applies: LYMP2-008 lymphoblastoid cell viability, qHTS; series mostly up to 92.2 µM. The gist of the method: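 Acute cytotoxicity is scored as concentration-dependent loss of cellular ATP in a human lymphoblastoid line after 24 hr treatment at 37 C. ATP is quantified by luciferase luminescence.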
The nature of assay [12]: Cell Viability - LYMP2-014 (AID 983).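 Further: plate controls were DMSO only for no effect and 92 µM tetraoctylammonium bromide for full effect; nearly all actives have a fitted effect of over 50% in size.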 The following applies: LYMP2-014 lymphoblastoid cells, viability qHTS; series mostly up to 92.2 µM. The gist of the method:
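Decrease in intracellular ATP after 24 hr treatment at 37 C, measured by luciferase luminescence, indicated cytotoxicity. Concentration-response data were fitted with the standard Hill equation to give AC50.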

The nature of assay [13]: Cell Viability - LYMP2-016 (AID 984).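 Further: cells exposed to compound for 24 hours at 37 °C; on the % scale 0 is the no-effect control and ±100 the full control effect; nearly all actives have a fitted effect of over 55% in size.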 The following applies: LYMP2-016 lymphoblastoid cell viability, qHTS; series mostly up to 92.2 µM. The gist of the method:
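Cells were seeded at 2500 per well and rested 5 hr before a 24 hr compound exposure at 37 C. Viability was then gauged as cellular ATP by luciferase luminescence, with AC50 values fitted to the Hill equation.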

Assay [14] can be described thus: Cell Viability - LYMP2-018 (AID 985).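 Further: plate controls were DMSO only for no effect and tetraoctylammonium bromide at 92 µM for full effect; nearly all actives have a fitted effect of over 50% in size.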 The following applies: LYMP2-018 lymphoblastoid cells, viability (qHTS); series mostly up to 92.2 µM. The essentials:
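Acute cytotoxicity is scored as a concentration-dependent drop in intracellular ATP after 24 hr exposure of the lymphoblastoid line in complete culture medium, measured by luciferase luminescence. Potency is expressed as AC50 from Hill modelling.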

The nature of assay [15]: Cell Viability - LYMP2-022 (AID 987).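 Further: 0% = DMSO alone and full effect = tetraoctylammonium bromide at 92 µM; nearly all actives have a fitted effect of over 55% in size.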 As to conditions: LYMP2-022 lymphoblastoid cell viability; series mostly up to 92.2 µM. The gist of the method:
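Acute toxicity in a human lymphoblastoid line is scored as decreased intracellular ATP after 24 hr compound treatment at 37 C. ATP is measured by CellTiter-Glo luminescence; curves are fitted with the Hill equation to give AC50.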

Assay [16] in a line: Cell Viability - LYMP2-024 (AID 988).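 Further: plate controls were DMSO only for no effect and 92 µM tetraoctylammonium bromide for full effect; nearly all actives have a fitted effect of over 60% in size.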 As to conditions: LYMP2-024 lymphoblastoid cell viability; series mostly up to 92.2 µM. The gist of the method: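 Acute toxicity is measured as concentration-dependent loss of intracellular ATP in a human lymphoblastoid line treated 24 hours at 37 C. Luciferase luminescence quantifies ATP; AC50 values come from standard Hill-equation modelling.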

Assay [17] can be described thus: Cell Viability - LYMP2-026 (AID 989). Further: on the % scale 0 is the no-effect control and ±100 the full control effect; nearly all actives have a fitted effect of over 50% in size. The following applies: LYMP2-026 lymphoblastoid cell viability, qHTS; series mostly up to 92.2 µM. The gist of the method:
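Concentration-dependent loss of intracellular ATP in human lymphoblastoid cells after 24 hr at 37 C, quantified by luciferase luminescence. AC50 derived from standard Hill equation.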

Assay [18] is described as follows: qHTS assay for small molecule antagonists of retinoid X receptor alpha signaling (AID 588546; active means well fitted inhibition curve with a large enough effect in the signal ratio, with a control signal flat, not every such curve was filed as active; the % refers to the signal ratio;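 further: cells stimulated with 9-cis-retinoic acid as agonist; on the % scale 0 is the no-effect control and ±100 the full control effect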). The following applies: HEK293T RXRa-UAS-bla, beta-lactamase ratio, antagonist mode; measured here: W530 green channel, cytotoxicity proxy. The essentials:
(§1)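 Beta-lactamase reporter inhibition, read as CCF4 fluorescence ratio (ex 405, em 460/530 nm) after 2 h at RT. HEK293T UAS-bla cells, 2500/well, were stimulated with 9-cis-RA at 500 or 100 nM final alongside test compound for 18 h at 37 C.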

Assay [19] concerns the target Retinoic acid receptor RXR-alpha (Homo sapiens) (UniProt P19793). The description is as above. The following applies: HEK293T RXRa-UAS-bla, beta-lactamase ratio, antagonist mode. The essentials:
as §1

Assay [20] in a line: qHTS assay for environmental chemicals that activate the Aryl hydrocarbon Receptor (AhR) signaling pathway (AID 651777). Further: % of control where 0% means no effect; nearly all actives have a fitted effect of over 15% in size. As to conditions: 1A2-DRE human hepatoma cells, luciferase, 24 h; activation: stronger effect = higher value. The gist of the method:
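Stable CYP1A2 promoter/DRE-luciferase human hepatoma line treated 24 hr; One-Glo luminescence, 30 min RT.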

For six compounds, Potency, max response and activation results are on record in PubChem BioAssay (NCATS).

Records with an inconclusive call do not appear. Calls of active or inactive are those of the source. Unless noted, the call rests on the fitted dose curve; in most records, active means well fitted curve in the direction sought with a large enough effect; inconclusive means small, poorly fitted or top-dose-only effect, or another doubt; inactive means no such curve, though single readings can be large; an effect the other way counts as inactive or inconclusive. A value given as a limit tells only on which side of the number the result lay.

Retinoic acid receptor RXR-alpha (Homo sapiens), sequence (P19793 whole entry, looked up): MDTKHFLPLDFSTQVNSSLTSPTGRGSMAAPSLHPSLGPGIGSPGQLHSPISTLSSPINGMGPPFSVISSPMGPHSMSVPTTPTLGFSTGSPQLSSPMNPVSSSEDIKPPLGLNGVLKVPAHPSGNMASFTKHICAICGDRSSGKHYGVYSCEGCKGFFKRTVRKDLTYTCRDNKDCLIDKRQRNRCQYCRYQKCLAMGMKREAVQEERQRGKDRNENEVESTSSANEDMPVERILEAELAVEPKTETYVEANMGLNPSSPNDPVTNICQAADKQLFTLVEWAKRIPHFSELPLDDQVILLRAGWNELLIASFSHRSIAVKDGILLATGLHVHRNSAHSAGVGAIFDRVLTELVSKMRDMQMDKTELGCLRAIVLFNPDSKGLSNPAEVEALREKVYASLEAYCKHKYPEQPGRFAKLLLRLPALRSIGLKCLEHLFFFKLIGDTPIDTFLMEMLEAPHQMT

Take `c1ccc(SCCSc2ccccc2)cc1`: the Potency in assay [1] and in assay [2] was > 92 µM (inactive) each time. Also, the Potency entry in assay [3], in [4], in [5], in [6], in assay [7] and in [8] was “inactive” in each case. For the same compound, the Potency entry in [9], in assay [10], in assay [11], in [12], in assay [13] and in assay [14] was “inactive” throughout. Besides, the Potency entry in assay [15], in assay [16] and in [17] was “inactive” throughout. Besides, the max response in assay [18] was 0.714%; in [19] it was -1.47% (inactive). Besides, the activation in assay [20] was 14.7% (inactive).

For `Nc1ccc(-c2ccc(N)c(O)c2)cc1O`, the Potency in assay [1] and in assay [2] was > 92 µM (inactive) throughout. In addition, the Potency result in [3], in [8], in assay [9], in assay [10], in assay [11] and in assay [12] was “inactive” each time. Further, the Potency entry in [13] and in assay [17] was “inactive” each time. The max response in [18] is -41.6%; in assay [19] it was -12% (inactive). In addition, the activation in [20] is -0.254% (inactive).

In the case of `C[Si](C)(C)Cl`, the Potency in [1] and in assay [2] was > 92 µM (inactive) each time. The Potency entry in assay [3], in assay [4], in [5], in assay [6], in assay [7] and in [8] was “inactive” throughout. Moreover, the Potency result in [9], in assay [10], in assay [11], in assay [12], in assay [13] and in assay [14] was “inactive” throughout. Further, the Potency result in assay [15], in assay [16] and in [17] was “inactive” each time. The max response in [18] was 3.42%; in [19], 16.7% (inactive). Also, in [20], the activation is 1.28% (inactive).

On to `O=C(Cl)c1ccc([N+](=O)[O-])cc1`, for which the Potency in [1] and in [2] was > 92 µM (inactive) in each case. For the same compound, the Potency result in assay [3], in assay [4], in [5], in [6], in [7] and in [8] was “inactive” throughout. Further, the Potency entry in assay [9], in assay [10], in assay [11], in [12], in [13] and in assay [14] was “inactive” in each case. The Potency entry in assay [15], in assay [16] and in [17] was “inactive” in each case. Further, the results for the max response in assay [18] and in assay [19] were -4.54% and 11.8% (inactive), respectively.

As for `c1ccncc1`, the Potency in assay [1] and in [2] was > 92 µM (inactive) each time. Besides, the Potency entry in assay [3], in [4], in [5], in assay [6], in assay [7] and in assay [8] was “inactive” each time. For the same compound, the Potency entry in [9], in assay [10], in assay [11], in assay [12], in assay [13] and in assay [14] was “inactive” throughout. Besides, the Potency result in [15], in assay [16] and in assay [17] was “inactive” throughout. In addition, in assay [20], the activation is -1.01% (inactive).

Take `Cc1cc(=O)oc2cc(O)cc(O)c12`: the Potency in [1] and in [2] was > 92 µM (inactive) throughout. Besides, the Potency entry in assay [3], in assay [4], in assay [5], in assay [6], in [7] and in assay [8] was “inactive” in each case. The Potency entry in [9], in assay [10], in [11], in [12], in assay [13] and in assay [14] was “inactive” each time. Further, the Potency entry in [15], in [16] and in [17] was “inactive” each time. For the same compound, in [20], the activation was 8.78% (inactive).
